According to publication PMC11006913:

What was measured:
Experiment in all cases: PBM; 200 nM protein, PBS
Details in all cases: dsDNA, one strand shown
[1] = biological target: PITX2 (Homo sapiens, UniProt Q99697 72-157)
[2] = biological target: PROP1 (Homo sapiens, UniProt O75360 56-141)
[3] = biological target: PROP1 (Homo sapiens, UniProt O75360 56-141, R99H)
[4] = biological target: PROP1 (Homo sapiens, UniProt O75360 56-141, F88S)
[5] = biological target: HOXD13 (Homo sapiens, UniProt P35453 263-343)
Sequence of HOXD13 (Homo sapiens, UniProt P35453 263-343) (P35453 263-343): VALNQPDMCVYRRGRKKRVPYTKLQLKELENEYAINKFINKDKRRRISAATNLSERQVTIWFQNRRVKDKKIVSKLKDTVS

[6] = biological target: CRX (Homo sapiens, UniProt O43186 26-111, R41L)
Sequence of CRX (O43186 26-111 R41L): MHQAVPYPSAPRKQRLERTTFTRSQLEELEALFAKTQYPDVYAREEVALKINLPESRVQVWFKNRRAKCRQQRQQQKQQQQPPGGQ

[7] = biological target: NKX3-2 (Homo sapiens, UniProt P78367 192-278, P234S)
Sequence of NKX3-2 (Homo sapiens, UniProt P78367 192-278, P234S) (P78367 192-278 P234S): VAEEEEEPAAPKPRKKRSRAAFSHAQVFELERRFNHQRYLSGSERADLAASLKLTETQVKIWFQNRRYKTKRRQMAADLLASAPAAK

[8] = biological target: NKX3-2 (Homo sapiens, UniProt P78367 192-278)
Sequence of NKX3-2 (Homo sapiens, UniProt P78367 192-278) (P78367 192-278): as the sequence (P78367 192-278 P234S) above, with S43P counted along it

[9] = biological target: SHOX (Homo sapiens, UniProt O15266 103-189, R173C)
Sequence of SHOX (O15266 103-189 R173C): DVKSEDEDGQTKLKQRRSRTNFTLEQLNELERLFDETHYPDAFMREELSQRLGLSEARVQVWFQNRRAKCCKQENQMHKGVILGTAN

[10] = biological target: HESX1 (Homo sapiens, UniProt Q9UBX0 95-180, R109Q)
Sequence of HESX1 (Q9UBX0 95-180 R109Q): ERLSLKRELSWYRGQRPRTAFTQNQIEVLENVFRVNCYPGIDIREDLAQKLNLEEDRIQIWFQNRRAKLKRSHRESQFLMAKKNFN

[11] = biological target: HOXD13 (Homo sapiens, UniProt P35453 263-343, T313A)
Sequence of HOXD13 (Homo sapiens, UniProt P35453 263-343, T313A) (P35453 263-343 T313A): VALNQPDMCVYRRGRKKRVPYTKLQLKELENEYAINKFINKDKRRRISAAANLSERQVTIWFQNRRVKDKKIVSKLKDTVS

[12] = biological target: T1, PAX4 (Homo sapiens, UniProt O43316 9-242, F177V)
T1 sequence: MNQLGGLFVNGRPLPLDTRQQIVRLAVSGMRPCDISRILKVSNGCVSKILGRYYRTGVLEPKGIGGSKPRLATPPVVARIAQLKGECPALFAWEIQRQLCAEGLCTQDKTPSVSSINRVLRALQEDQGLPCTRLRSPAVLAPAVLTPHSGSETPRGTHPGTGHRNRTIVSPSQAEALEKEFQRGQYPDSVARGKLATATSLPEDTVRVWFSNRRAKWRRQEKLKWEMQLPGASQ

[13] = biological target: HOXA4 (Homo sapiens, UniProt Q00056 201-287)
Sequence of HOXA4 (Q00056 201-287): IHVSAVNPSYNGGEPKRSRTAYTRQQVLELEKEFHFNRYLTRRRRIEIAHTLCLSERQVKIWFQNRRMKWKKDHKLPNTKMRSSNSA

[14] = biological target: PRRX1 (Homo sapiens, UniProt P54821 80-166)
Sequence of PRRX1 (P54821 80-166): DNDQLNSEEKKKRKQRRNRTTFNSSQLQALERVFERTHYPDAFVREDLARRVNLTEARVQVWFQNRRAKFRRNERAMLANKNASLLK

Sequence of PROP1 (Homo sapiens, UniProt O75360 56-141) (O75360 56-141): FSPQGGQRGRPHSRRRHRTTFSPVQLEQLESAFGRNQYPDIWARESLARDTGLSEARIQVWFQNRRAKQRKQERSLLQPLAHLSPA
Sequence of PROP1 (Homo sapiens, UniProt O75360 56-141, R99H) (O75360 56-141 R99H): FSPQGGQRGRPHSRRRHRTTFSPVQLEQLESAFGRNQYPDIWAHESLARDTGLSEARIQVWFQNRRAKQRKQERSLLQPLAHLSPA
Sequence of PROP1 (Homo sapiens, UniProt O75360 56-141, F88S) (O75360 56-141 F88S): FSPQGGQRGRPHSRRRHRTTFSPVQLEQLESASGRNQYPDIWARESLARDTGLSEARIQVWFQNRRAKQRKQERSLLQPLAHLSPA

Sequence: AGGAGGCC
- binding signal [1]: 8.05 upbm affinity estimate (log intensity, higher = more binding, comparable within an allelic series)
- binding signal [2]: 6.87 upbm affinity estimate (log intensity, higher = more binding, comparable within an allelic series)
- binding signal [3]: 6.81 upbm affinity estimate (log intensity, higher = more binding, comparable within an allelic series)
- binding signal [4]: 6.57 upbm affinity estimate (log intensity, higher = more binding, comparable within an allelic series)

Sequence: AAGTTGTA
- binding signal [5]: 10.7 upbm affinity estimate (log intensity, higher = more binding, comparable within an allelic series)

Sequence: GGTTTATA
- binding signal [1]: 10.5 upbm affinity estimate (log intensity, higher = more binding, comparable within an allelic series)
- binding signal [2]: 7.99 upbm affinity estimate (log intensity, higher = more binding, comparable within an allelic series)

Sequence: AATAATGC
- binding signal [5]: 10.8 upbm affinity estimate (log intensity, higher = more binding, comparable within an allelic series)

Sequence: CTGGCCGC
- binding signal [1]: 8.13 upbm affinity estimate (log intensity, higher = more binding, comparable within an allelic series)

Sequence: CTAAGCCC
- binding signal [1]: 12.3 upbm affinity estimate (log intensity, higher = more binding, comparable within an allelic series)
- binding signal [6]: 11.5 upbm affinity estimate (log intensity, higher = more binding, comparable within an allelic series)

Sequence: CGGTGATA
- binding signal [1]: 9.92 upbm affinity estimate (log intensity, higher = more binding, comparable within an allelic series)

Sequence: CCTGCTTA
- binding signal [1]: 10.3 upbm affinity estimate (log intensity, higher = more binding, comparable within an allelic series)

Sequence: ATCATTCA
- binding signal [5]: 10.6 upbm affinity estimate (log intensity, higher = more binding, comparable within an allelic series)

Sequence: ACGATATA
- binding signal [5]: 10.9 upbm affinity estimate (log intensity, higher = more binding, comparable within an allelic series)

Sequence: ACGGTGCC
- binding signal [1]: 7.94 upbm affinity estimate (log intensity, higher = more binding, comparable within an allelic series)
- binding signal [7]: 10.5 upbm affinity estimate (log intensity, higher = more binding, comparable within an allelic series)
- binding signal [8]: 10.5 upbm affinity estimate (log intensity, higher = more binding, comparable within an allelic series)

Sequence: TATATCAA
- binding signal [5]: 10.8 upbm affinity estimate (log intensity, higher = more binding, comparable within an allelic series)

Sequence: AGAGTTAA
- binding signal [5]: 10.7 upbm affinity estimate (log intensity, higher = more binding, comparable within an allelic series)

Sequence: ACATACGT
- binding signal [1]: 8.05 upbm affinity estimate (log intensity, higher = more binding, comparable within an allelic series)

Sequence: ACTTAATC
- binding signal [1]: 12.3 upbm affinity estimate (log intensity, higher = more binding, comparable within an allelic series)
- binding signal [6]: 12.4 upbm affinity estimate (log intensity, higher = more binding, comparable within an allelic series)

Sequence: AATTAGGT
- binding signal [9]: 9.2 upbm affinity estimate (log intensity, higher = more binding, comparable within an allelic series)
- binding signal [2]: 11 upbm affinity estimate (log intensity, higher = more binding, comparable within an allelic series)
- binding signal [10]: 8.66 upbm affinity estimate (log intensity, higher = more binding, comparable within an allelic series)
- binding signal [3]: 10.6 upbm affinity estimate (log intensity, higher = more binding, comparable within an allelic series)
- binding signal [4]: 7.74 upbm affinity estimate (log intensity, higher = more binding, comparable within an allelic series)

Sequence: ATCAATAC
- binding signal [5]: 10.5 upbm affinity estimate (log intensity, higher = more binding, comparable within an allelic series)

Sequence: AATTATGG
- binding signal [9]: 9.26 upbm affinity estimate (log intensity, higher = more binding, comparable within an allelic series)

Sequence: GCTCCACC
- binding signal [1]: 7.66 upbm affinity estimate (log intensity, higher = more binding, comparable within an allelic series)

Sequence: GAGTGCGC
- binding signal [1]: 7.98 upbm affinity estimate (log intensity, higher = more binding, comparable within an allelic series)

Sequence: CATCGACC
- binding signal [1]: 8.07 upbm affinity estimate (log intensity, higher = more binding, comparable within an allelic series)
- binding signal [7]: 10.6 upbm affinity estimate (log intensity, higher = more binding, comparable within an allelic series)
- binding signal [8]: 10.6 upbm affinity estimate (log intensity, higher = more binding, comparable within an allelic series)

Sequence: AAGCTAGG
- binding signal [1]: 9.89 upbm affinity estimate (log intensity, higher = more binding, comparable within an allelic series)
- binding signal [7]: 10.4 upbm affinity estimate (log intensity, higher = more binding, comparable within an allelic series)
- binding signal [8]: 10.4 upbm affinity estimate (log intensity, higher = more binding, comparable within an allelic series)

Sequence: GTTAAAGA
- binding signal [5]: 10.8 upbm affinity estimate (log intensity, higher = more binding, comparable within an allelic series)

Sequence: AGACTATA
- binding signal [5]: 10.7 upbm affinity estimate (log intensity, higher = more binding, comparable within an allelic series)

Sequence: ATAACTAA
- binding signal [5]: 10.9 upbm affinity estimate (log intensity, higher = more binding, comparable within an allelic series)
- binding signal [11]: 11 upbm affinity estimate (log intensity, higher = more binding, comparable within an allelic series)

Sequence: ATTGTATA
- binding signal [12]: 10.5 upbm affinity estimate (log intensity, higher = more binding, comparable within an allelic series)

Sequence: AAGATTGT
- binding signal [13]: 10.7 upbm affinity estimate (log intensity, higher = more binding, comparable within an allelic series)

Sequence: ATTTTAAC
- binding signal [5]: 11.2 upbm affinity estimate (log intensity, higher = more binding, comparable within an allelic series)
- binding signal [14]: 11.9 upbm affinity estimate (log intensity, higher = more binding, comparable within an allelic series)

Sequence: ACGAAATA
- binding signal [13]: 10.7 upbm affinity estimate (log intensity, higher = more binding, comparable within an allelic series)

Sequence: AATCATAT
- binding signal [5]: 11 upbm affinity estimate (log intensity, higher = more binding, comparable within an allelic series)
- binding signal [11]: 11 upbm affinity estimate (log intensity, higher = more binding, comparable within an allelic series)

Sequence: AAAATTAA
- binding signal [5]: 10.9 upbm affinity estimate (log intensity, higher = more binding, comparable within an allelic series)
- binding signal [11]: 10.8 upbm affinity estimate (log intensity, higher = more binding, comparable within an allelic series)

Sequence: ATTAAACA
- binding signal [5]: 11.3 upbm affinity estimate (log intensity, higher = more binding, comparable within an allelic series)
- binding signal [11]: 11.2 upbm affinity estimate (log intensity, higher = more binding, comparable within an allelic series)
